CYP2C9 activ: increases human cytochrome P450 2C9 activity. recombinant CYP2C9, luciferin-H conversion, luminescence; hits give high values; factor 1 = untreated enzyme, 0 = blocked. activation factor at 5 µM. actives 1.4% (n = 96,000);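 active = activation factor of 2 or more for CYP2C9 at a 5 µM dose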;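 note: 0 = sulfaphenazole-blocked wells and 1 = vehicle-only wells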
Cav32 inh: blocks human Cav3.2 T-type calcium channel. AID 449739. Cav3.2-expressing cells, Fluo-4 calcium fluorescence FDSS; hits give low values. B-score at 10 µM. actives 4% (n = 100,000);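 active = single-dose well whose peak fluorescence ratio is a statistical outlier from its plate by either plate-standardised score or position-corrected B-score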
CYP2C9 inh: blocks human cytochrome P450 2C9. CYP2C9 Supersomes, luciferin-H conversion, luminescence. inhibition, % at 5 µM. actives 20% (n = 96,000);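 active = blocking of liver enzyme CYP2C9 beyond about 50% at 5 µM, limit read from the data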
CYP2C19 activ: activators of human cytochrome P450 2C19; P33261; recombinant CYP2C19, luciferin-H EGE luminescence; hits give high values; 0 = fully inhibited enzyme, 1 = untreated enzyme; activation factor at 5 µM; 96,000 tested, under 10 active; AID 1025;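 active = activation factor of at least 2 at 5 µM in the primary screen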;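 note: 0 = wells with 2.5 mM tranylcypromine and 1 = vehicle-only wells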
CYP2C19 inhib: inhibitors of human CYP2C19; P33261; CYP2C19 Supersomes, luciferin-H EGE luminescence, 30 min; inhibition, % at 5 µM; actives 21% (n = 96,000); AID 778;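 active = CYP2C19 inhibition above a set limit at 5 µM in the primary screen, cut at about 50% in these data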;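 note: plate controls were negative control wells for no effect and 2.5 mM tranylcypromine positive control for full effect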
The depositor's hits bear a star; . = no result shown. Sampled rows, rich in hits. Any-hit rate of the full collection: about 27%.

SMILES | CYP2C9 activ | Cav32 inh | CYP2C9 inh | CYP2C19 activ | CYP2C19 inhib
CC(C)C(O)P(=O)(OCc1ccccc1)c1ccc(N(C)C)cc1 (configuration not stated) | 0.9 | 0.25 | 5 | 0.5 | 54*
O=C(Nc1ncc2c(n1)-c1ccccc1OC2)c1ccccc1Cl | 0.7 | -0.9 | 30 | 0.9 | 14
COC(=O)c1sc(N)c(C(=O)OC)c1COC(=O)c1c(C)noc1C | 0 | -2.3 | 97* | 0 | 96*
CCC(=O)Nc1ccc(NC(=O)c2c(C)nc3ccccn23)cc1 | 0.9 | . | 5 | 1 | 2
COc1ccccc1NC(=O)CN(C)S(=O)(=O)c1cc(C)ccc1OC | 0.4 | -0.044 | 63* | 0.1 | 94*
Cc1ccccc1-c1ccc(Nc2ccc(N3CCOCC3)cc2)nn1 | 0.4 | -0.0028 | 58* | 0.6 | 35
COc1ccc(-c2cnc(SCC(=O)Nc3ccc4c(c3)OCO4)n2Cc2ccco2)cc1 | 0 | -4.1* | 100* | 0 | 96*
O=C(CCn1nc(-c2ccccc2)c2ccccc2c1=O)NCC1CCCO1 (configuration not stated) | 0.5 | . | 54* | 0.4 | 56*
O=C(Cn1[nH]c(=O)c2ccccc2c1=O)NCc1cccnc1 | 0.4 | 0.21 | 63* | 0.9 | 11
Cc1ccc(-n2c(O)c(C=NC3CCS(=O)(=O)C3)c3ccccc3c2=O)cc1 (configuration not stated) | 0.9 | 0.042 | 8 | 0.9 | 6
CC(=O)Nc1ccc(S(=O)(=O)Nc2ccc(S(=O)(=O)N3CCCCCC3)cc2)cc1 | 0.2 | -1.7 | 82* | 0.9 | 14
CC1CCCN(CC(=O)Nc2ccc(S(=O)(=O)NC3CCCCC3)cc2)C1 (configuration not stated) | 0.5 | -0.49 | 52* | 0.2 | 78*
CC1(C)Cc2c(C#N)c(SCCC#N)nc(N3CCOCC3)c2CS1 | 0.1 | -3.9* | 92* | 0.5 | 51*
CCOC(=O)c1c(C)n(C)c2c(C)cc(O)c(OC(C)=O)c12 | 1.3 | 1.8 | -32 | 1.1 | -12
C=CCOC(=O)C1=C[C@@H](c2csc3ccccc23)[C@H](CCCO)[C@@H](OCC)O1 | . | -1.1 | . | . | .
O=C(NCc1ccc2c(c1)OCO2)C1CC(c2ccc(Cl)cc2)=NO1 (configuration not stated) | 1 | -5.6* | 0 | 0.7 | 26
COCCCNS(=O)(=O)c1ccc(S(=O)(=O)N2CCCC2)cc1 | 0.6 | 0.35 | 44 | 0.7 | 29
Cc1cc(C(=O)COC(=O)C2=NNC(=O)CC2)c(C)n1-c1ccc(OC(F)F)cc1 | 0.7 | 0.46 | 27 | 0.7 | 30
c1ccc(-c2csc(N3CCCCCC3)n2)cc1 | 1.1 | -0.03 | -6 | 1 | -3
CCc1ccc2[nH]c(=O)c(CN(Cc3ccccc3OC)Cc3nnnn3Cc3ccco3)cc2c1 | 0 | -0.19 | 96* | 0.4 | 58*
CN(C)c1ccc(C(=O)C(O)c2ccccc2)cc1 (configuration not stated) | . | 0.95 | . | . | .
CN(C)S(=O)(=O)NC(c1ccccc1)c1ccccc1 | 0.4 | -0.0056 | 60* | 0.2 | 83*
CCOC(=O)c1c(C)[nH]c(C)c1C(=O)COC(=O)c1ccc(Cl)c(S(N)(=O)=O)c1 | 0.8 | -0.091 | 16 | 0.1 | 92*
O=C(NCc1ccccc1)c1ccc(C2SCC(=O)N2Cc2ccccc2)cc1 (configuration not stated) | . | -1.3 | . | . | .
O=C(NCC1(N2CCOCC2)CCCCC1)c1ccc(Cl)c(S(=O)(=O)NCc2ccco2)c1 | 0.3 | -0.024 | 71* | 0.5 | 53*
SMILES | CYP2C9 activ | Cav32 inh | CYP2C9 inh | CYP2C19 activ | CYP2C19 inhib
CCc1c(C(=O)Nc2ccncc2)csc1C | 0.2 | -0.093 | 84* | 0 | 98*
COc1ccc(NC(=O)c2cc(-c3cc(C)ccc3O)n[nH]2)cc1Cl | 1.3 | 0.3 | -27 | 1.1 | -12
O=C(CNC(=S)N(Cc1ccccc1F)C1CCCCC1)NC1CC1 | 0.9 | -0.29 | 6 | 0.7 | 33
C=CCOC(=O)CCC(=O)Nc1cccc2ccccc12 | 0.9 | 0.0084 | 13 | 0.2 | 80*
Cc1cc(NC(=O)CSc2nc3ccccc3c(=O)n2CCCC(=O)NCc2ccco2)n[nH]1 | 0.3 | 0.66 | 71* | 0.2 | 84*
O=C(Nc1ccc2c(c1)OCO2)C1COc2ccccc2O1 (configuration not stated) | 0.9 | 0.054 | 7 | 0.3 | 70*
CCCNC(=O)C1=C(C)C(=O)OC12CCC(C)CC2 (configuration not stated) | 0.9 | 0.15 | 15 | 0.5 | 52*
CC1(C)CC(=O)C(/C=N/c2ncccc2C(=O)O)=C(O)C1 | 1 | 0.22 | 2 | 1.1 | -9
Cc1ccc(C(=O)NCCc2csc(-c3cccnc3)n2)cc1 | 0.4 | 0.24 | 63* | 0.5 | 47
COc1cc2c(cc1OC)C(c1ccccc1)N(C(=O)CCl)CC2 (configuration not stated) | 0.6 | 1.9 | 40 | 0.6 | 39
Cc1cc(C)n(C(=O)c2ccc(C)c(S(=O)(=O)N3CCCCC3)c2)n1 | 0.1 | -2.2 | 91* | 0.1 | 91*
COc1cc(Cl)ccc1S(=O)(=O)n1nc(C)cc1C | 0.8 | -1.3 | 15 | 0.3 | 75*
CS(=O)(=O)N1N=C(c2ccc(Cl)cc2)CC1c1cccs1 (configuration not stated) | 0.4 | -0.63 | 56* | 0.1 | 94*
CSc1nc2ccc(NS(=O)(=O)c3ccc4c(c3)OCCO4)cc2s1 | 0.2 | -4.5* | 84* | 0 | 100*
COc1ccc(-c2nc(CS(=O)CC(=O)NCCC3=CCCCC3)c(C)o2)cc1 (configuration not stated) | 0.5 | -4.9 | 49 | 0.6 | 41
Cc1onc(-c2ccccc2Cl)c1C(=O)Nc1ccc(OCC(=O)N2CCOCC2)cc1 | . | -0.042 | . | . | .
C[C@@H]1C=C(C(=O)NCc2ccccc2)O[C@H](OCc2ccc(CO)cc2)C1 | . | 0.47 | . | . | .
CC(C)n1cc(/C=C(\C#N)S(=O)(=O)c2ccccc2)c2ccccc21 | 0.3 | -2.6 | 70* | 0.6 | 37
CC1=C(C(=O)Nc2ccccc2)C(c2ccco2)NC(=S)N1 (configuration not stated) | 0.9 | -0.03 | 11 | 0.9 | 14
CC(C)(C)NS(=O)(=O)c1ccc(NS(=O)(=O)Cc2ccccc2)cc1 | 0.2 | -0.14 | 81* | 0.3 | 72*
CCc1nc(SCC(=O)c2ccc(C)c(C)c2)n[nH]1 | 2.3* | 0.3 | -133 | 0 | 97*
COc1ccc(CC(NC(C)=O)C(=O)NC2CCN(C(=O)NCc3ccccc3)CC2)cc1OC (configuration not stated) | 0.9 | 0.0059 | 8 | 1 | -4
O=C(C1CCCCC1)N1CCC(c2nc3c(nnn3Cc3c(F)cccc3Cl)c(=O)[nH]2)CC1 | . | 1.2 | . | . | .
Cc1ccnc(N2CCC(C(=O)Nc3ccc(Oc4ccccc4)cc3)CC2)n1 | 0.7 | . | 27 | 1 | 0
Cc1ccc(Cl)cc1N1CCN(Cc2cc3c(cc2O)CCC3)CC1 | 0.9 | -0.92 | 7 | 0.7 | 28
O=C(NCC(=O)N1CCN(c2ncccn2)CC1)c1cccs1 | 0.5 | . | 48 | 0.4 | 59*

Source: PubChem BioAssay (several laboratories)
